Test results: PubChem BioAssay AID504411 (The Scripps Research Institute Molecular Screening Center, 2011)
Hit rate of the full screen: of about 340,000 compounds, about 200 (0.059%) were called active. This is one part of a sample in which actives are shown more often than they occur. Rule as the data show it: active = inhibition above about 34%; inactive = the rest.

The compounds below were run against Diacylglycerol lipase-beta (Homo sapiens) (UniProt Q8NCG7) (assay: inhibition of human DAGLB hydrolase activity – biochemical, fluorescence, HTS, primary screen (AID 504411;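 also: 0% = enzyme with vehicle and 100% = wells lacking enzyme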)). Conditions: HEK293T DAGLB membrane lysate, EnzChek fluorogenic substrate; at 5.17 µM; stronger effect = higher value.
Diacylglycerol lipase-beta (Homo sapiens), sequence (Q8NCG7 whole entry, looked up): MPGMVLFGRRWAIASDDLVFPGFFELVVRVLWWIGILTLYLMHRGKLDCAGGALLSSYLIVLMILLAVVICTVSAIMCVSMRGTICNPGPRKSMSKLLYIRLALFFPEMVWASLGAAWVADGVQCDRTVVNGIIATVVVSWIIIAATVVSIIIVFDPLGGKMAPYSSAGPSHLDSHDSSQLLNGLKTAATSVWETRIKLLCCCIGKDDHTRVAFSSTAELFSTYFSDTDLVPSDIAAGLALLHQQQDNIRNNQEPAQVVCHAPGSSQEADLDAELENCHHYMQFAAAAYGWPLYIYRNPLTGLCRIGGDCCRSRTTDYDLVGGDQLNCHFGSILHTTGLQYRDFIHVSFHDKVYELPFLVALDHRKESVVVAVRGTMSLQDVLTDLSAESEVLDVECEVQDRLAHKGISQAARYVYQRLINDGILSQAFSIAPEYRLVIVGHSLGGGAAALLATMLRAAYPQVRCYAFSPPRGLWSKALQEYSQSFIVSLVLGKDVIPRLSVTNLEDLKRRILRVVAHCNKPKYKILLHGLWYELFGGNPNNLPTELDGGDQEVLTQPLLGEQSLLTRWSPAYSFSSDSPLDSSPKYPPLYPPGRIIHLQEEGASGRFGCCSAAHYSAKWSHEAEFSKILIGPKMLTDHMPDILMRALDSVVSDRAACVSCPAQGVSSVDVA
CSCCC(=O)N1CCCC(CNC(=O)c2ccccc2Cl)C1 (stereo not drawn) was tested, and the inhibition was -3.33% (inactive).
With COC(=O)c1ccccc1NS(=O)(=O)c1ccc2[nH]c(=O)[nH]c2c1 the inhibition was -1.28% (inactive).
O=C(c1ccc(=O)[nH]c1)N(Cc1ccco1)C1(C(=O)NC2CCCCC2)CCCCC1 was tested, and the inhibition was -1.49% (inactive).
With CN(c1ccccn1)c1ncnc2[nH]ncc12 the inhibition was 0.01% (inactive).
COc1ccccc1NS(=O)(=O)c1ccc(C(=O)N2CCN(c3ccccc3O)CC2)cc1 was tested, and the inhibition was 3.47% (inactive).
For O=C(c1cccs1)N1CCCC(c2nc(-c3ccc(F)cc3)no2)C1 (stereo not drawn), the inhibition was -7.27% (inactive).
Cc1c(C(=O)NCC(c2ccco2)N2CCCC2)oc2ccc(Cl)cc12 (stereo not drawn) was tested, and the inhibition was -3.86% (inactive).
With Cc1nc(NC(=O)c2ccc3c(c2)OCCO3)ccc1Br the inhibition was -9.56% (inactive).
For CCOC(=O)CN(C(=O)COc1nc(-c2ccccc2)cc(C)c1C#N)c1ccc(F)cc1, the inhibition was -4.62% (inactive).
With Cc1ccc(/C=N/NC(=O)C(NC(=O)c2ccccc2)c2n[nH]c(=O)c3ccccc23)cc1 (stereo not drawn) the inhibition was 34.8% (active).
In the case of Cc1cccc(Nc2nc3c(S(=O)(=O)c4ccccc4)nnn3c3ccccc23)c1C, the inhibition is reported as 0.26% (inactive).
In the case of O=C(O)c1ccc(/C=N/NC(=S)NCc2ccccc2)cc1, the inhibition is reported as 3.11% (inactive).
With CC(NC(=O)c1ccccc1SCC(=O)N1CCCC1)c1ccccc1 (stereo not drawn) the inhibition was 0.41% (inactive).
COc1ccc(/C=N/OCc2ccccc2C#N)c(OC)c1 was tested, and the inhibition was -2.91% (inactive).
CCc1cccc(C)c1NS(=O)(=O)c1c(C)nc2sccn2c1=O was tested, and the inhibition was -0.01% (inactive).
O=C(Cc1ccc(Cl)cc1)NCc1nc(-c2ccccc2)no1 was tested, and the inhibition was -5.92% (inactive).
With O=C1Cc2cc(S(=O)(=O)Nc3cccc(F)c3)ccc2N1 the inhibition was 0.82% (inactive).
O=C(NC1CCCC1)C1CC(=O)N(c2ccc(F)cc2)C1 (stereo not drawn) was tested, and the inhibition was 2.14% (inactive).
With NC(N)=Nc1nc2ccc(Br)cc2c(=O)[nH]1 the inhibition was -0.46% (inactive).
In the case of Cc1ccccc1C(=O)N1CCC(C(=O)Nc2ccc(S(=O)(=O)N(C)C(C)C)cc2)CC1, the inhibition is reported as -0.44% (inactive).
For Cc1ccc(S(=O)(=O)/N=C2\C=C(NS(=O)(=O)c3ccc(C)cc3)C(=O)c3ccccc32)cc1, the inhibition was 38.9% (active).
In the case of O=C(O)c1ccccc1-c1ccccc1C(=O)Nc1ccccc1Br, the inhibition is reported as 0.09% (inactive).
For CCCN1C(=O)C(NS(=O)(=O)c2ccc(N)cc2)(C(F)(F)F)C(C(=O)OC)=C1C (stereo not drawn), the inhibition was 0.93% (inactive).
With C=CCn1nc(-c2ccccc2)c2c(C)onc2c1=O the inhibition was -0.48% (inactive).
With Cc1nn(C)c(C)c1CN(C(=O)CCc1nnc(Cc2c[nH]c3ccccc23)o1)C(C)C the inhibition was 1.36% (inactive).
Cc1nn(-c2ncccn2)c2c1C(=O)CC(C)(C)C2Br (stereo not drawn) was tested, and the inhibition was -0.78% (inactive).
With CCOc1ccc(S(=O)(=O)NCCC(=O)NCC(C)(C)N2CCOCC2)cc1 the inhibition was 1.14% (inactive).
For COc1ccc(CN2CCN(Cc3cn(C)nc3-c3ccccc3)CC2CCO)c(C)c1C (stereo not drawn), the inhibition was -4.22% (inactive).
In the case of CCOC(=O)C1CSC(CC(=O)Nc2ccc(OCC)cc2)C(=O)N1 (stereo not drawn), the inhibition is reported as 0.21% (inactive).
With CCOc1ccc(C(O)Cn2c(=N)n(CCN3CCCCC3)c3ccccc32)cc1 (stereo not drawn) the inhibition was -2.39% (inactive).
Cc1ccccc1C(=O)N1CCC(C(=O)Oc2ccc(C#N)cc2)CC1 was tested, and the inhibition was -0.99% (inactive).
In the case of Cc1ccnc(NC(=O)C2CCN(S(=O)(=O)c3c(C)c(C)cc(C)c3C)CC2)c1, the inhibition is reported as -5.56% (inactive).
With Nc1ccccc1-c1nc2ccncc2[nH]1 the inhibition was 0.67% (inactive).
With CC1(C)OC(=O)C(=CNC(CO)C(=O)O)C(=O)O1 (stereo not drawn) the inhibition was -0.76% (inactive).
For Cc1ccccc1CSc1nnc(Cn2c(=O)sc3ccccc32)n1C, the inhibition was 0.6% (inactive).
With CCOC(=O)c1c(NC(=O)CCCN2CCOCC2)sc2c1CC(C)(C)OC2 the inhibition was -0.04% (inactive).
With O=C1C=C(NCCNc2c(F)c(F)c(CO)c(F)c2F)CCC1 the inhibition was 0.21% (inactive).
In the case of O=c1[nH]c(=O)n(Cc2ccco2)c2c1C(C(F)(F)F)(C(F)(F)F)N=C(c1ccco1)N2, the inhibition is reported as -0.13% (inactive).
For Cc1ccccc1C(=O)NNC(=O)CN1C(=O)c2ccccc2C1=O, the inhibition was 0.77% (inactive).
With C=CCOc1nc2c(c(=O)n(C)c(=O)n2C)n1Cc1ccc(Cl)cc1Cl the inhibition was -0.75% (inactive).
In the case of COC(=O)c1cc(N2CCNCC2)nc2ccccc12, the inhibition is reported as 1.6% (inactive).
In the case of COc1ccc(-c2cc(C(F)(F)F)nc(S(C)(=O)=O)n2)cc1OC, the inhibition is reported as -5.4% (inactive).
For COc1ccc(CNC(=O)C(=O)N2CCC3(CC2)OCCN3S(=O)(=O)c2ccc(C)cc2)cc1, the inhibition was -1.66% (inactive).
Cc1c(CCO)c(=O)[nH]n1C(=O)c1c(F)cccc1F was tested, and the inhibition was -0.98% (inactive).
Nc1ccc(OCC(O)C[n+]2ccc(CCS(=O)(=O)[O-])cc2)cc1 (stereo not drawn) was tested, and the inhibition was 0.26% (inactive).
C=CCN(C(=O)Cn1ncc2c1-c1cc(C)ccc1OC2)c1ccccc1 was tested, and the inhibition was -2.66% (inactive).
For O=C1CCCN1CCCNC(=S)Nc1ccc(F)c(Cl)c1, the inhibition was 0.01% (inactive).
With COc1ccc(C(=O)c2c(C)oc3cc([N+](=O)[O-])c(O)c([N+](=O)[O-])c23)cc1 the inhibition was 21.1% (inactive).
With COc1cccc(NC(=O)CN(C)CC(=O)c2c(N)n(Cc3ccccc3)c(=O)n(C)c2=O)c1 the inhibition was 0.04% (inactive).
For COC(=O)CN1C(C)=Nc2ccc(Br)cc2C1c1ccccc1 (stereo not drawn), the inhibition was 0.08% (inactive).
In the case of CCc1c(C)sc(NC(=O)OC)c1C(=O)N1CCOCC1, the inhibition is reported as -2.33% (inactive).
For CCOC(=O)C1CCN(C(=O)C2(NC(=O)Nc3cccc(F)c3)CCCCC2)CC1, the inhibition was 1.05% (inactive).
With CCCCOc1ccc(NC(=O)[C@@H]2CCCN2C(=O)C2CCN(S(=O)(=O)c3ccc(C)cc3)CC2)cc1 the inhibition was -4.14% (inactive).
CCc1c(C)sc(NC(=O)c2cccs2)c1C(N)=O was tested, and the inhibition was -1.07% (inactive).
For O=C(O)CCCCCCCCc1cn(CN2C(=O)c3ccccc3C2=O)nn1, the inhibition was 1.19% (inactive).
For CN(C(=O)CSc1nnc(C2CC2)n1C)C1CCCc2ccccc21 (stereo not drawn), the inhibition was 1.81% (inactive).
With CCCC(O)(c1ccccc1)C(c1ccccc1)c1ccccn1 (stereo not drawn) the inhibition was -1.16% (inactive).
With Cc1oc2cc3oc(=O)ccc3cc2c1C the inhibition was -1.48% (inactive).
With COc1ccc(S(=O)(=O)Nc2ccc3cn[nH]c3c2)cc1[N+](=O)[O-] the inhibition was -1.73% (inactive).
For CCN(CC(=O)NCc1cccs1)C(=O)c1cccc(S(=O)(=O)Nc2ccccc2OC)c1, the inhibition was 0.52% (inactive).
For Cc1ccc(S(=O)(=O)N/N=C(\c2ccccc2)C2CC2)cc1, the inhibition was 0.32% (inactive).
With COc1ccc(Br)cc1/C=N/Nc1ccc(S(=O)(=O)Nc2ccccc2C(=O)O)cc1[N+](=O)[O-] the inhibition was 35.8% (active).
In the case of CCOC(=O)C1CN(S(=O)(=O)c2ccc(F)cc2)C1, the inhibition is reported as -3.17% (inactive).
For Cc1ccc(CC(=O)N(C)CC(=O)N(CC(C)C)c2c(N)n(CC(C)C)c(=O)[nH]c2=O)cc1C, the inhibition was 1.88% (inactive).
With Cc1ccc(OC(=O)c2c(C)nn(-c3ccccc3)c2C)cc1 the inhibition was -9.87% (inactive).
N#CC(Cc1cc2ccccc2n1S(=O)(=O)c1ccccc1)OCc1ccccc1 (stereo not drawn) was tested, and the inhibition was -8.05% (inactive).
In the case of O=C(NNC(=O)c1ccccc1O)c1ccccc1O, the inhibition is reported as 3.19% (inactive).
Cc1ccc(Cl)c(NC(=O)CN(C)CC(=O)Nc2ccc(F)c(F)c2F)c1Cl was tested, and the inhibition was 2.92% (inactive).
CC(=O)c1ccc(S(=O)(=O)N2CCC(Oc3ccc(-n4cnnn4)cc3)CC2)cc1 was tested, and the inhibition was -1.2% (inactive).
For Cc1ccc(-c2nn(C(C)(C)C)c3ncnc(N)c23)cc1, the inhibition was -2.33% (inactive).
With O=C1COc2ccc(C(=O)COC(=O)c3ccccc3Cl)cc2N1 the inhibition was -2.51% (inactive).
In the case of CC(CC(=O)N1CCN(c2ccccc2)CC1)S(=O)(=O)c1ccc2c(c1)NC(=O)CS2 (stereo not drawn), the inhibition is reported as 1.53% (inactive).
CCOc1ccccc1OCCCNCc1ccccc1 was tested, and the inhibition was -2.73% (inactive).
In the case of C[C@H](CO)N1C[C@H](C)[C@@H](CN(C)C(=O)NC2CCCCC2)Oc2ccc(NC(=O)c3ccncc3)cc2C1=O, the inhibition is reported as -0.14% (inactive).
CCOC(=O)C1CCN(C(=O)Nc2ccc(C)c(Cl)c2)CC1 was tested, and the inhibition was 0.52% (inactive).
For CCCNC(=O)CN(Cc1ccccc1F)S(=O)(=O)c1ccc(C)cc1, the inhibition was 1.71% (inactive).
For O=C(CCCN=C1NS(=O)(=O)c2ccccc21)OCC(=O)c1ccc(F)c(F)c1, the inhibition was 1.93% (inactive).
With CCc1cc(C(=O)N(CC)CC(=O)Nc2c(F)cccc2F)sc1C the inhibition was -0.43% (inactive).
In the case of CC(OC(=O)c1cc2ccccc2o1)C(=O)Nc1ccc(N2CCOCC2)cc1 (stereo not drawn), the inhibition is reported as -1.16% (inactive).
COc1cccc(NC(=S)NC(=O)c2c(Cl)c(C)nn2C)c1 was tested, and the inhibition was -24.9% (inactive).
In the case of COCCCNC(=O)[C@H]1N2C(=O)c3ccccc3C2SC1(C)C (stereo partly drawn), the inhibition is reported as -1.33% (inactive).
With CC(=O)Nc1ccc(NS(=O)(=O)c2cc(C)sc2C)cc1 the inhibition was 2.41% (inactive).
With CCOc1ccc(Br)cc1S(=O)(=O)Nc1cccc(S(=O)(=O)N(CC)CC)c1 the inhibition was -0.11% (inactive).
For C/C(=N\OCC(=O)Nc1ccc(Br)cc1)c1cccs1, the inhibition was -7.81% (inactive).
For CCOC(=O)C1=C(C)OC(N)=C(C#N)C1c1cncc(-c2ccc(F)cc2)c1 (stereo not drawn), the inhibition was -3.22% (inactive).
With O=C(Nc1c2c(nn1-c1cccc(Cl)c1)CS(=O)(=O)C2)c1cccs1 the inhibition was -3.19% (inactive).
With COc1ccc(C(=O)CN2C(=O)NC3(CCc4ccccc43)C2=O)c(OC)c1 (stereo not drawn) the inhibition was -2.52% (inactive).
In the case of CCN(CC(=O)NCCCN1CCOCC1)S(=O)(=O)c1cc(Cl)ccc1Cl, the inhibition is reported as 3.54% (inactive).
